# From PubChem BioAssay
# Compounds with a hit are over-represented: about 6.9% of the library has one in this group of screens.
# SW480 rereplic: A quantitative high throughput screen for small molecules that induce DNA re-replication in SW480 colon adenocarcinoma cells; SW480 DNA re-replication, Hoechst DNA content imaging, 48 h; Potency, µM (highest dose often 46.1 µM), without a hit: at the highest dose re-replication activation, actives largely listed as activators; 340,000 tested, 1.8% active; note: potency is the fitted concentration of half-maximal effect; % of control where 0% means no effect; nearly all actives have a fitted effect of over 55% in size
#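 Image-based DNA-content assay: after two days of treatment, nuclei were labelled with the DNA dye Hoechst and imaged, and hits were compounds raising the count of nuclei showing high fluorescence intensity.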
# KB-V1 MDR tox: qHTS assay for MDR1-selective chemotherapeutics: Primary screen using the drug-selected MDR subline cells KB-V1; Potency, µM (titrated, usually from 46.1 µM), usual class: cytotoxic; KB-V1 MDR cells viability, CellTiter-Glo, 72 h; 400,000 tested, 3.4% active; AID 1347076, 2019; note: potency is the fitted concentration of half-maximal effect; % is set by controls: 0 for no effect and ±100 for the full control effect; nearly all actives have a fitted effect of over 60% in size
#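 Following 72 h at 37 degrees C with compound, KB-V1 cell viability was read by CellTiter-Glo luminescence, medium being phenol-red-free DMEM plus 10% FBS; concentration-response parameters came from normalized, curve-fitted qHTS data.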
# Giardia killer: Small Molecules that selectively kill Giardia lamblia: qHTS; activity change, % at 7.66 µM, hits read low; Giardia lamblia trophozoite viability; AID 540267, 2011; 340,000 tested, 0.15% active; in the data active = activity change below about -80%; inconclusive = between about -30% and that limit;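 note: parasites exposed to compound for two days anaerobically before the ATP read; % is set by controls: 0 for no effect and ±100 for the full control effect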
#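 Viability, read as ATP luminescence: trophozoites at 100 cells/well, compound added, 48 hrs anaerobic at 37 deg C, then 15-30 min room-temperature development before reading.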
# MCF10A rereplic: A quantitative high throughput screen for small molecules that induce DNA re-replication in MCF 10a normal breast cells | Potency, µM (top dose mostly 46.1 µM), without a hit: at the highest dose activity, positive = re-replication, actives largely listed as activators | AID 624296, 2012 | 350,000 tested, 2.9% active | MCF 10A DNA re-replication, Hoechst nuclear intensity, 48 h; note: potency is the fitted concentration of half-maximal effect; % of control where 0% means no effect; nearly all actives have a fitted effect of over 50% in size
# ASM inhibitor: Inhibitors of Secretory Acid Sphingomyelinase (S-ASM): qHTS. Sphingomyelin phosphodiesterase (Homo sapiens), P17405. placental ASM, HMU-PC fluorogenic substrate, 60 min. Potency, µM (highest dose often 57.5 µM), for the others: at the highest dose activity change, negative = inhibition, actives largely listed as inhibitors. 340,000 tested, 0.006% active. AID 504937, 2011; note: potency is the fitted concentration of half-maximal effect
# Target sequence (P17405 47-631 limits assumed): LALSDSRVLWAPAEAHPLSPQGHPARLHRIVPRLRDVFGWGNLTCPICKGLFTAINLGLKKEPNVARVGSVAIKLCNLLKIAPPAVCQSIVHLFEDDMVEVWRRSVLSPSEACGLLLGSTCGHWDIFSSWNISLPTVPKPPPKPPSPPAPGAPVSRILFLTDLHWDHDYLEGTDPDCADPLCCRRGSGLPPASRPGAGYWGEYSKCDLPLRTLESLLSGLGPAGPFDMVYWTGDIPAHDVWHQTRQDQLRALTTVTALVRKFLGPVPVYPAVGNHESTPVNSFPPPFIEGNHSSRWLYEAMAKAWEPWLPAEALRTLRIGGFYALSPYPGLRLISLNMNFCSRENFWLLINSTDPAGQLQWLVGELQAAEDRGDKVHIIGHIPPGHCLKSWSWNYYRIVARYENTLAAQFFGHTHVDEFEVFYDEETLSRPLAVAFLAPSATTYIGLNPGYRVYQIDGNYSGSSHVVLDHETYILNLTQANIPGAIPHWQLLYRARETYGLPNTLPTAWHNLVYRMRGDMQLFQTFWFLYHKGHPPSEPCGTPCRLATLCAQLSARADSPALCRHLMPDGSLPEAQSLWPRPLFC
#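 Human placenta-derived ASM enzyme was preincubated with compound for 10 minutes at room temperature, then given fluorogenic substrate HMU-PC0 (9 uM final) for 60 minutes at 37 °C; a pH 10 stop preceded fluorescence reading at Ex 386/Em 447 nm.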
# KB-3-1 tox: qHTS assay for MDR1-selective chemotherapeutics: Primary screen using the parental adenocarcinoma cell KB-3-1 | Potency, µM (top dose mostly 46.1 µM), most hits filed as cytotoxic | 400,000 tested, 1.4% active | KB-3-1 viability, CellTiter-Glo ATP luminescence, 72 h | AID 1347075, 2019; note: potency is the fitted concentration of half-maximal effect; % is set by controls: 0 for no effect and ±100 for the full control effect; nearly all actives have a fitted effect of over 60% in size
#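 KB-3-1 cells, DMEM (no phenol red) + 10% FBS; compound by pin transfer, 72 h, 37 °C. Readout: CellTiter-Glo luminescence after 10 min. Data normalized, curve-fitted.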
# * = called active by the depositor; i = inactive; ? = inconclusive; . = not tested or not shown. Unless noted, calls come from the whole dose curve; as a rule, active = well fitted curve in the direction sought with a large enough effect; inconclusive = small, poorly fitted or top-dose-only effect, or another doubt; inactive = no such curve, though single readings can be large; an effect the other way counts as inactive or inconclusive.
SMILES,SW480 rereplic,KB-V1 MDR tox,Giardia killer,MCF10A rereplic,ASM inhibitor,KB-3-1 tox
Cc1ccc(N=CC=C2OC(C)(C)C(C)(C)O2)c(C)c1,0%,i,2,?,82%,i
COc1ccc(NCc2nc3ccccc3n2CCOc2ccccc2C)cc1,.,?,.,.,.,i
C[C@H](NC(=O)c1ccco1)C(=O)Nc1nc(-c2ccccn2)cs1,?,4.1µM*,20,2%,3%,i
COc1ccc(-c2cc(-c3cccs3)nc(OC)c2C#N)cc1OC,?,4.6µM*,21,6.5µM*,197%,?
c1ccc2c(c1)ncn2CCCOc1ccc2c(c1)CCC2,26%,12µM*,3,?,0%,?
O=C(Nc1ccc(S(=O)(=O)N2CCCC2)cc1)c1ccc([N+](=O)[O-])o1,0.73µM*,?,-81*,1.8µM*,-1%,?
CCCC(=O)NC(=S)Nc1cccc(Cl)c1N1CCCC1,?,i,-23,18µM*,-10%,i
Cn1c(=NC(=O)c2ccc(S(=O)(=O)N3CCCC3)cc2)sc2cc(F)ccc21,.,?,.,.,.,i
Cc1cccc(OC(C)C(=O)N(Cc2cccs2)C2CCS(=O)(=O)C2)c1C (centres undefined),5%,5.8µM*,3,4%,-2%,i
CCCn1c(SCC(=O)Nc2nc3c(s2)CCCC3)nc2c1c(=O)n(C)c(=O)n2C,-16%,i,-11,6%,0%,i
O=C(Nc1cccc(S(=O)(=O)NC2=NCCCCC2)c1)c1cc(-c2ccco2)nc2ccccc12,?,i,12,16µM*,146%,i
O=C(N/N=C/c1cc([N+](=O)[O-])ccc1O)c1cccc(NC(=O)c2cccc(Cl)c2)c1,2.3µM*,i,?,-14%,-13%,i
Cc1ccc(C(=O)C2CCN(C(=S)NCCCOC(C)C)CC2)cc1,15µM*,i,-7,21%,-4%,i
Cc1ccc(S(=O)(=O)Nc2cc3c(cc2Cl)n(C)c(=O)c(=O)n3C)cc1,.,i,.,.,.,i
C[C@H](CO)N1C[C@H](C)[C@H](CN(C)S(=O)(=O)c2cccs2)Oc2ccc(NC(=O)Nc3ccc4c(c3)OCO4)cc2CC1=O,16µM*,?,-4,?,-9%,?
CC(=O)c1sc(NC(=O)C=C(C)C)nc1C,4%,i,5,11%,2%,i
Cc1oc2ncnc(N3CCCCC3)c2c1C(=O)N1CCN(c2cccc(C(F)(F)F)c2)CC1,.,i,.,.,.,i
CN(C)C(=O)CSc1nnc(-c2cc(-c3cccs3)nc3ccccc23)o1,?,?,5,10µM*,278%,i
CC(=O)N1CCN(c2ccc(NCc3ccc(-c4cccc(Cl)c4)o3)cc2)CC1,?,i,-23,21µM*,33%,i
CCc1ccc2oc(C(=O)Nc3cc(Cl)ccc3OC)cc(=O)c2c1,.,i,.,.,.,i
O=C(Nc1nc(-c2ccc(Cl)s2)cs1)c1ccncc1,-3%,6.5µM*,3,2%,-3%,?
CCOc1ccc(N(C)S(=O)(=O)c2cc(-c3cc(C)no3)ccc2CC)cc1,23%,i,-5,?,-16%,i
O=C(Cc1ccccc1F)Nc1ccc(SC(F)F)cc1,-14%,i,-14,-6%,-2%,i
COc1ccc(-n2c(=O)c3c4c(sc3n(Cc3ccccc3)c2=O)CN(C(C)=O)CC4)cc1OC,.,i,.,.,.,i
CC[C@@]12CCCN3CCc4c(n(c5ccccc45)C(=O)C1)[C@H]32,11µM*,.,.,?,.,.
SMILES,SW480 rereplic,KB-V1 MDR tox,Giardia killer,MCF10A rereplic,ASM inhibitor,KB-3-1 tox
CCOC(=O)c1cc2c(nc1C)-c1cc(Cl)cc(Cl)c1OC2O (centres undefined),?,i,-14,18µM*,4%,i
COc1cc(C(=O)NCCOc2cc(C)cc(C)c2)c(Br)c(OC)c1OC,?,10µM*,-15,?,2%,i
CC/C(C)=N/NC(=O)c1[nH]c2ccc(C)cc2c1-c1ccccc1,?,i,35,12µM*,-3%,i
C[C@@H]1CC=C[C@H]2[C@H]1C(=O)N(Cc1ccccc1)[C@H]2c1ccc(-c2ccoc2)cc1F,3%,i,-18,18µM*,-8%,i
Cc1ccc(S(=O)(=O)N2CCCCC2)cc1C(=O)N(C)CC(=O)Nc1ccc(Cl)c(C(F)(F)F)c1,?,?,4,23µM*,-17%,?
COC(=O)N/N=C\c1ccccc1OC/C=C/c1ccccc1,16µM*,i,17,?,-9%,i
Cc1nn(C(=O)c2cc([N+](=O)[O-])ccc2Cl)c(C)c1Br,-17%,?,19,1%,-1%,i
CCC(=O)O[C@]1(C(=O)CCl)[C@@H](C)CC2C3C[C@H](F)C4=CC(=O)C=CC4(C)[C@@]3(F)C(O)CC21C (some centres undefined),-1%,.,.,17%,.,.
O=S(=O)(Cc1cc(Cl)nc(-c2ccncc2)n1)c1ccccc1,?,i,-18,?,2%,i
CCS(=O)(=O)C1=NN2C(=N)/C(=C\c3ccc(OCCOc4cccc(OC)c4)c(OC)c3)C(=O)N=C2S1,-7%,i,-11,?,-1%,i
COc1ccc(-c2cc(C(F)(F)F)nc(SCC(=O)Nc3ccc(C(C)=O)cc3)n2)cc1,.,?,.,.,.,i
CCOCc1c(C(=O)NC2=Nc3ccccc3NC(CC)=C2C(=O)OCC)oc2ccccc12,21µM*,?,-16,10µM*,-2%,?
O=[N+]([O-])c1ccc(O)c(/C=N\N=C2c3ccccc3-c3ccccc32)c1,?,13µM*,14,?,-24%,8.2µM*
O=C(CSc1nnc(-c2cccs2)o1)c1cccs1,?,i,-4,3.7µM*,0%,i
COc1ccccc1-c1cc(C(=O)Nc2cccnc2)no1,0.52µM*,?,-16,?,1%,0.16µM*
COc1ccc(C(C(=O)NC2CCCC2)N(C(=O)c2snc(-c3ccc(F)cc3)c2N)c2ccc(OC)cc2)cc1 (centres undefined),1%,i,20,9%,16%,i
CCN(CC)CCn1c2ccccc2c2nc3ccc([N+](=O)[O-])cc3cc21,21µM*,i,3,?,-13%,i
